Assay results as given in PMC6919601, “Identification of Plasmodium dipeptidyl aminopeptidase allosteric inhibitors by high throughput screening” (PLoS ONE, 2019).
Among all 110,000 compounds or so, about 230 (0.21%) showed an effect of 50% or more. For the sample, strong results were picked, then their nearest neighbours and some compounds at random.

target: DPAP1 (Plasmodium falciparum, UniProt Q8IIJ9); experiment: primary screen, percent inhibition; read by cleavage of a fluorogenic dipeptide substrate; higher = more effect of the substance; parameters: species or system P. falciparum D10 trophozoite lysates; single well
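Further: 30 min substrate incubation versus DMSO and 10 µM JCP410 controls.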

Chain of DPAP1 (Q8IIJ9 whole entry, looked up): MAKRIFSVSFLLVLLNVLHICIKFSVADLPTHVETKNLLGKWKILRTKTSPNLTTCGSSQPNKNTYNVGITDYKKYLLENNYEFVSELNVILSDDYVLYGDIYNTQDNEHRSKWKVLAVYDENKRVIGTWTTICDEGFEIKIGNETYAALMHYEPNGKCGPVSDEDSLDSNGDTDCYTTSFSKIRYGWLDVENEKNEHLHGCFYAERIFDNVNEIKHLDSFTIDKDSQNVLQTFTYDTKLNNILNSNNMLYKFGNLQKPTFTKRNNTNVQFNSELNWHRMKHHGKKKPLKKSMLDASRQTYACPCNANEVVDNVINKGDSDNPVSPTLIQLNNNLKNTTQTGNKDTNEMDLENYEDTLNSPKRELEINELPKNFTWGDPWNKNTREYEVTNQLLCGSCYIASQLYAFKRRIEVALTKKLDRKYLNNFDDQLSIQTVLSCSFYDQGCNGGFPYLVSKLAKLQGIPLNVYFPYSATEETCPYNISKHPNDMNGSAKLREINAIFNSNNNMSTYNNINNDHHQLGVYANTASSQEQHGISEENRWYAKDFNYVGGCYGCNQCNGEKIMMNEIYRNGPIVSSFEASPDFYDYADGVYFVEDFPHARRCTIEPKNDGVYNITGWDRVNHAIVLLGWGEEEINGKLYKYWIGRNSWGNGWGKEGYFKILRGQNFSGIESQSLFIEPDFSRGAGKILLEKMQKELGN

Row | Compound | % Inhibition @ 10 uM
1 | CCC(C)C(NCCC(=O)c1ccc(Br)cc1)C(=O)O (centres unmarked) | -7.23%
2 | COc1ccc(Br)cc1C1CC(=O)N2CN(Cc3ccco3)CSC2=C1C#N (centres unmarked) | 60.5%
3 | COc1ccccc1CNC(=O)Nc1cn(CC(C)C)c(=O)c2ccccc12 | -4.21%
4 | COc1ccc(C2CC(=O)N3CN(C(C)c4ccccc4)CSC3=C2C#N)cc1OC (centres unmarked) | 28%
5 | COc1ccc(/C=N/n2c(S)nnc2C(F)(F)F)cc1O | -3.04%
6 | O=C1CN(S(=O)(=O)c2ccccc2)CCN1S(=O)(=O)c1ccccc1 | 60.8%
7 | COC(=O)c1cc(O)nc(SCc2cccc(C)c2)n1 | 4.47%
8 | CC1C(C#N)=C(N)SC(N)=C1C#N | 67.5%
9 | O=C(c1nc2ccccc2s1)c1conc1C(=O)c1cccs1 | 4.03%
10 | CCCCNC(=O)c1cnn2c(C(F)F)cc(-c3ccccc3)nc12 | 4.08%
11 | CCOc1ccc(C2CC(=O)N3CN(CCO)CSC3=C2C#N)cc1 (centres unmarked) | 61.2%
12 | CCOC(=O)c1c(-c2ccc(F)cc2)csc1NC(=O)c1c(-c2ccccc2)noc1C | 0.64%
13 | COc1ccc2nc(C)n3c4ccccc4c(NC(C)=O)c3c2c1 | 2.4%
14 | O=C(c1sc(N2CCOCC2)nc1-c1ccccc1)c1c[nH]c2ccccc12 | 72.2%
15 | Cc1ccc2c(c1)-c1onc(C(=O)NCc3ccccc3Cl)c1CO2 | 0.589%
16 | COc1ccc(OC)c(-n2cc(-c3ccccc3)nc2SC)c1 | 4.49%
17 | Cc1ccsc1CCN1CSC2=C(C#N)C(c3ccc(Cl)cc3)CC(=O)N2C1 (centres unmarked) | 51.6%
18 | O=C1C2C=COC2C2c3ccccc3CCC2N1Cc1ccccc1 (centres unmarked) | 0.727%
19 | O=C(CSc1nc2ccccc2o1)N1CCN(c2nnc(-c3ccccc3)c3ccccc23)CC1 | 2.46%
20 | COCCCNC(=O)c1noc2c1COc1ccc(C)cc1-2 | 5.1%
21 | COc1ccc(C2CC(=O)N3CN(Cc4ccccc4)CSC3=C2C#N)c(OC)c1 (centres unmarked) | 32.1%
22 | COc1ccc(CN2CCN(c3cccc(C)c3C)CC2)cc1OC | 9.04%
23 | CN1C2CCC1CC(N1CCN(Cc3ccccc3)CC1)C2 (centres unmarked) | -1.5%
24 | COCCCNC(=O)Cc1coc2ccc3ccccc3c12 | 2.01%
25 | CCN(Cc1ccccc1)C(=O)c1cc2cc3cc(OC)ccc3nc2s1 | 50.3%

Row | Compound | % Inhibition @ 10 uM
26 | C(=C\c1ccccc1)/CN1CCN(C2CCN(Cc3ccccc3)CC2)CC1 | 1.88%
27 | CN(C)CC1CSCCC1(O)c1ccccc1 (centres unmarked) | 85.1%
28 | O=C(/C=C/c1ccco1)c1ccc(F)cc1 | 14.1%
29 | c1ccc2c(c1)ncn2Cc1nnc2sc(-c3ccc4c(c3)OCCO4)nn12 | 45%
30 | CCC1CCCCN1CCCNC(=O)c1cc2cc3cc(OC)ccc3nc2s1 (centres unmarked) | 1.22%
31 | Cc1oc2ncnc(N3CCOCC3)c2c1C(=O)N(C)Cc1ccco1 | 4.76%
32 | O=C1NC(=O)/C(=C\c2ccc(-c3ccc(Cl)c(C(=O)O)c3)o2)S1 | 8.24%
33 | COc1ccc(C(=O)NCc2nnc(SCC(=O)NCC3CCCO3)o2)cc1 (centres unmarked) | 8.26%
34 | COCc1c(C#N)c(S)nc(C)c1[N+](=O)[O-] | 30.8%
35 | COc1ccc(C2=NN3C(C2)c2cc(Cl)ccc2OC3(C)C)cc1 (centres unmarked) | 50.9%
36 | O=C(O)c1cc2n(n1)C(C(F)(F)F)CC(c1ccccc1)N2 (centres unmarked) | -1.32%
37 | CCc1nccn1C(=O)c1cnn2c(C(F)F)cc(-c3ccccc3)nc12 | 75.7%
38 | CCCN1CCC(N2CCC(C)CC2)CC1 | -3.74%
39 | Cn1nc(C(=O)NCc2cccnc2)c2c1-c1ccccc1SC2 | 36.1%
40 | CC(C)C[C@H](NC(=O)OCc1ccccc1)C(=O)NCC(=O)CN(Cc1ccco1)C(=O)OC(C)(C)C | -7.36%
41 | COc1ccc(OC)c(C2CC(=O)N3CN(Cc4ccco4)CSC3=C2C#N)c1 (centres unmarked) | 6.87%
42 | CCCOc1ccc(C(=O)CCNC(C(=O)O)C(C)C)cc1 (centres unmarked) | 2.8%
43 | Cc1ccc(C2C(C#N)=C(N)SC(N)=C2C#N)s1 | 55.8%
44 | CC(Sc1nc(-c2ccccc2)c(-c2ccccc2)[nH]1)C(=O)O (centres unmarked) | -3.04%
45 | COc1ccc(C2=N/C(=C\c3cccs3)C(=O)O2)cc1 | 11.6%
46 | Cc1ccccc1-c1ccccc1N | -0.305%
47 | N#CC1=C(N)SC(N)=C(C#N)C1c1c(Cl)cccc1Cl | 28.7%
48 | COc1ccccc1NC(=O)/C=C\C(=O)O | 1.63%
49 | COc1ccc(C2CC(=O)N3CN(Cc4cccnc4)CSC3=C2C#N)cc1 (centres unmarked) | 46.3%
50 | Cc1nc2ccccc2c2oc(C(=O)NCc3ccc(F)cc3)cc12 | 1.62%

Row | Compound | % Inhibition @ 10 uM
51 | Oc1cc(-c2ccccc2)nc2nc(Cc3ccccc3)nn12 | 0.795%
52 | Cn1cc(CC(=O)NCc2ccc(F)cc2)c2ccccc21 | -4.76%
53 | CN(CC(=O)NC1CCCCCC1)S(=O)(=O)c1ccc(F)cc1 | 3.17%
54 | O=C1c2cccc3cccc(c23)C(=O)N1O | 13.1%
55 | CCSc1cc(C)nc2ncnn12 | 7.56%
56 | Cc1ccc(C(=O)NC2(C(F)(F)F)C(=O)Nc3c2c(=O)[nH]c(=O)n3-c2ccc(Cl)cc2)cc1 (centres unmarked) | -3.39%
57 | N#CC1=C(S)NC(=O)C(C#N)C12CCCCC2 (centres unmarked) | 57.8%
58 | C=CC/N=C/C1=C(O)CC(C)(C)CC1=O | -3.06%
59 | c1cc(CNC2CCCCC2)ccn1 | 1.84%
60 | CCOc1ccc(C2CC(=O)N3CN(C(C)c4ccccc4)CSC3=C2C#N)cc1 (centres unmarked) | 53.1%
61 | CCN1CCc2c(sc3nc(S)nc(N)c23)C1 | 42.8%
62 | CCCCSc1nnc2c(n1)[nH]c1ccccc12 | 2.86%
63 | O=C(NCC1CCCO1)C1CCC(CNS(=O)(=O)c2cccc3nsnc23)CC1 (centres unmarked) | 4.54%
64 | Cc1sc(NC(=O)COc2ccc(Cl)cc2Cl)c(C#N)c1C | 1.25%
65 | Cc1ccc(-c2cc(C(F)F)n3ncc(C(=O)N4CCc5ccccc5C4)c3n2)cc1 | 0.778%
66 | COc1ccc(/C(O)=C/C=N/c2ccc3c(c2)OCO3)cc1 | -4.12%
67 | Cc1nc2c(=O)oc3ccccc3c2n1C | 4.35%
68 | Cc1cc(/C=C2\C(=N)N3N=C(S(C)(=O)=O)SC3=NC2=O)c(C)n1-c1cccc(C(F)(F)F)c1 | 3.53%
69 | CCOC(=O)C1=C(O)/C(=C\c2cc(C)n(-c3cc(C)ccc3OC)c2C)N=C1C | 3.47%
70 | N#CC1=C2SCN(Cc3ccccc3)CN2C(=O)CC1c1ccc(Cl)cc1 (centres unmarked) | 42.2%
71 | CCOC(=O)c1sc2nc(N3CCOCC3)c3c(c2c1N)CCCC3 | -2.87%
72 | Cc1nc2c(c(C)nn2-c2ccccc2)c(C)c1CCC(=O)NCCC(C)C | 2.57%
73 | Cc1ccc(CNS(=O)(=O)c2cn(C)cn2)cc1 | 1.47%
74 | O=C1NC(=S)NC(=O)C1=Cc1ccccc1OCCO | -6.17%
75 | CC1(C)CC2=NC(S)=C(C#N)C(c3cccnc3)C2=C(O)C1 (centres unmarked) | 67.3%

Row | Compound | % Inhibition @ 10 uM
76 | COc1ccccc1CC(=N)NOC(=O)c1ccccc1OC | 5.37%
77 | CCCCCCSc1nnc2c(n1)[nH]c1ccccc12 | -2.35%
78 | Fc1ccccc1CSCc1nc2ccccc2[nH]1 | -4.6%
79 | Cc1ccc(NS(=O)(=O)c2ccc(NC(=O)COc3ccccc3)cc2)c(C)c1 | -4.7%
80 | COc1cccc(C2CC(=O)N3CN(CCc4sccc4C)CSC3=C2C#N)c1 (centres unmarked) | 56.9%
81 | CCc1[nH]c2ccccc2c1C(C)c1cccnc1 (centres unmarked) | -4.49%
82 | CC12CC3CC(C)(C1)CC(OCCNC(=O)c1noc4c1COc1ccccc1-4)(C3)C2 | 49%
83 | NC(=O)c1c(NC(=O)C2CC2)sc2c1CCCCCC2 | 5.39%
84 | N#CC1=C2SCN(CCc3ccccc3)CN2C(=O)CC1c1ccc(F)cc1 (centres unmarked) | 51.6%
85 | Cc1cc2c(c(S)n1)C(=O)O/C2=C\c1c[nH]nc1-c1ccc(F)cc1 | 26%
86 | CC(=O)ON1C(=O)C(c2ccccc2)=C(c2ccccc2)C1=O | 82%
87 | c1ccc2c(Cc3c[nH]c4ccccc34)c[nH]c2c1 | -0.0372%
88 | N#CC1=C(N)SC(N)=C(C#N)C1c1cccc(Cl)c1 | 19.5%
89 | COc1cc(-c2nnc3sc(-c4ccc(C(C)(C)C)cc4)nn23)cc(OC)c1OC | 2.89%
90 | CCN(CC)C(=O)/C=C/c1ccc(Cl)cc1 | 3%
91 | CC(C)Cc1c(C#N)c(S)nc2c1CCCC2 | 90.5%
92 | CN(C1CCCCC1)S(=O)(=O)c1ccc(C(=O)Nc2nc(-c3ccccn3)cs2)cc1 | -1.4%
93 | COCCNC(=O)c1noc2c1COc1ccccc1-2 | 60%
94 | Cc1nc2scc(C)n2c(=O)c1S(=O)(=O)NC1CCN(Cc2ccccc2)CC1 | -3.32%
95 | CN(c1ccc(C(=O)Nc2ccc(F)cc2)cc1)S(=O)(=O)c1ccccc1 | -7.56%
96 | N#Cc1c(C(F)(F)F)cc(-c2cccs2)nc1SCc1ccncc1 | 57.7%
97 | COc1ccc(C(=O)N2CCN(C(=O)c3ccc(OC)cc3)CC2)cc1 | -1.61%
98 | COc1cc(NS(=O)(=O)c2ccc(N3C(=O)c4ccccc4C3=O)cc2)nc(OC)n1 | -1.96%
